Bioassay records as filed in PubChem BioAssay.
Beta apoptosis = blocks beta cell apoptosis | INS-1E cytokine-induced death, ATP luminescence, 48 h; percent of positive-control rescue, neutral wells zero | protection from apoptosis, % (concentration not given with the values) | 300,000 compounds, 0.8% hits | AID 435005;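 active means Every replicate reaches about 75%, or at least half do and their mean reaches it too, limit read from the data; inconclusive means At least half of replicates reach the limit but their mean does not; inactive means Under half of replicates reach the limit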;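 further: 0% = cytokine-treated negative control wells and 100% = positive control rescue; higher means more ATP so stronger rescue from cytokine killing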
GRIN3A LBD mod = modulates the human NR3A ligand-binding domain | 340,000 compounds, 2.5% hits | NR3A LBD differential scanning fluorimetry, Tm shift; 0% = protein alone, 100% = glycine-bound protein | Tm shift relative to glycine control, % at 25 µM;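 active means melting temperature shift of at least 10% of the positive control shift, at one fixed dose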
SKKanGAS inh = inhibitors of SKKanGAS S. pyogenes growth in kanamycin (SK-promoter or general growth effect) | BacTiter-Glo, 6 h | inhibition, % at 7.5 µM | 300,000 compounds, 1.3% hits | AID 1662;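 active means mean replicate score, as percent of positive control median, at least 50; inconclusive means mean below 50 but one replicate at or above 50; inactive means mean and every replicate below 50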;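 further: strain carries kanamycin resistance gene driven by streptokinase promoter and grows in 40 µg/ml kanamycin; loss of luminescence reflects streptokinase promoter inhibition or plain growth inhibition; 0% = median of DMSO wells and 100% = positive control at its reference dose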
Mdm2 MdmX PPI = disrupts the human Mdm2-MdmX interaction | O15151+Q00987 | SaOS-2 split-luciferase Mdm2/MdmX complementation, luminescence | inhibition, % at 8 µM | 330,000 compounds, 3% hits | AID 485346;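 active means inhibition of at least 50% at 8 µM in the primary screen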
CSC inhib = cancer stem cell inhibition. cancer stem cell-like cells viability, luminescence. 300,000 compounds, 1.1% hits. inhibition, % at 7.5 µM; in the data active means inhibition above about 75%; inconclusive means no clear call, values can overlap the other calls; tested in HMLE shEcad cells
MPTP inh = inhibitors of mitochondrial permeability transition pore; 360,000 compounds, 1.4% hits; isolated mouse mitochondria, Ca2+ swelling absorbance, 30 min; inhibition, % at 10 µM;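 active means inhibition of 50% or more, scaled per plate between neutral and stimulator controls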;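 further: 0% = DMSO wells given calcium and 100% = 1 mM EGTA wells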
Mdm2 MdmX conf = human Mdm2/MdmX binding inhibition, confirmed; shares compounds with Mdm2 MdmX PPI; luminescent assay; inhibition, % at 8 µM; 10,000 compounds, 55% hits; in the data active means inhibition above about 40%
FLuc counter = full-length luciferase inhibition in Mdm2/MdmX counter-screen; SaOS-2 full-length luciferase counterscreen, luminescence; shares compounds with Mdm2 MdmX PPI; 6,200 compounds, 77% hits; inhibition, % at 8 µM;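 active means mean inhibition at 8 µM reaching about 37%, which flags the compound as non-specific, limit read from the data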;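 further: p53-null SaOS-2 cells with luciferase driven by a doxycycline-inducible promoter; compound on cells about two nights before reading with doxycycline added after day one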
Active calls of the source: *; u = inconclusive; x = no result given; ! = not active in a repeat. Rows were chosen to be rich in hits. Some 6.9% of all compounds tested hit in one or more screens of this group.

SMILES	Beta apoptosis	GRIN3A LBD mod	SKKanGAS inh	Mdm2 MdmX PPI	CSC inhib	MPTP inh	Mdm2 MdmX conf	FLuc counter
CCOc1ccc(NC(=O)c2ccncc2)cc1	x	1	-12	-5	4	-2	x	x
CN/C=C1\C(=O)C(C)(C)Oc2ccc3ccc(=O)oc3c21	0	0	-16	23	-17	-2	x	x
Cc1nc2sc(C(N)=O)c(N)c2c2c1CCCC2	-7	0	-7	87*	5	1	89*	49*
Cc1ccccc1-n1nnnc1Sc1nnnn1-c1ccccc1	60	3	x	98*	19	-2	83*	54*
CCOc1cccc2sc(NC(=O)CCS(=O)(=O)c3ccccc3)nc12	-15	0	35	70*	-5	0	66*	35
CC(=O)Nc1cccc(C(=O)Nc2ccccc2C(=O)O)c1	-7	-2	0	3	13	0	x	x
Cc1cc(C(=O)COC(=O)c2cccc(NS(C)(=O)=O)c2)c(C)n1CC1CCCO1 (centres undefined)	-1	1	x	70*	-26	4	74*	97*
C=CCOc1ccccc1C(=O)/C=C1/C(=O)Nc2ccccc21	-4	5	13	78*	51	0	-6	x
C=CCN1C(=O)c2ccc(C(=O)N(C)CC(=O)Nc3ccccc3C(F)(F)F)cc2C1=O	1	0	-3	25	x	-1	x	x
Cc1noc(C)c1-c1ccc(C(=O)NCc2cccs2)c2occc12	x	x	x	x	x	1	x	x
Cc1cccc(N2CCN(C(=O)Cc3cn(C)c4ccccc34)CC2)c1C	x	0	2	53*	33	0	43*	55*
O=C1C(=O)N(c2ccccn2)C(c2ccc(F)cc2)/C1=C(/O)c1ccc(Br)cc1 (centres undefined)	x	-1	6	-10	6	2	x	x
CCN(CC)CCNC(=O)c1[nH]c2ccc(OCc3ccccc3)cc2c1C	24	-3	11	61*	83*	1	39	69*
COc1ccc(CCNS(=O)(=O)c2ccc(N3CCCC3=O)cc2)cc1	3	1	-9	13	-16	0	x	x
Cc1ccc(Cn2c(=N)c(C(=O)NC3CCCC3)cc3c(=O)n4ccccc4nc32)cc1	0	3	-6	50*	-2	-2	4	x
COc1ccc(-c2cc3c(=O)n(CC(=O)NCCCN4CCC(N5CCCCC5)CC4)nc(C)n3n2)cc1	-12	1	-1	99*	-16	0	100*	46*
CCc1nnc(NC(=O)C(c2ccccc2)c2ccccc2)s1	x	1	2	13	-8	1	x	x
CN(C)c1ccnc2c[cH-]cc12.[Fe].c1ccc(-[c-]2[c-](-c3ccccc3)[c-](-c3ccccc3)[c-](-c3ccccc3)[c-]2-c2ccccc2)cc1 (centres undefined)	35	-4	86*	98*	-13	18	78*	37*!
Cc1nn(Cc2ccc(Cl)cc2Cl)c(C)c1NC(=O)c1ccc(COc2cc(Cl)ccc2Cl)o1	7	2	19	58*	4	2	-4	x
CCn1cc(C(=O)NCCC(C)C)c(=O)c2cc(F)c(N3CCN(C(=O)c4ccco4)CC3)cc21	11	1	26	54*	29	-3	42*	63*
O=C(Nc1nc2ccc(F)cc2s1)C1=COCCO1	13	-8	28	11	16	0	x	x
Cc1nnc2c(NCCc3ccccc3)nc3ccccc3n12	-3	0	0	57*	-7	1	15	x
Cc1cc(C)c(C#N)c(SCc2nnc(-c3ccccc3)o2)n1	-1	0	2	85*	x	2	91*	49*
NNC(=O)c1cc2cc3ccccc3nc2s1	11	1	12	-2	6	-1	x	x
